# In the supplement of paper PMC3334620:
# Whole data set: some 33,000 sequences, median “E-score (-0.5 to 0.5)” near -0.012, cut for the highest 2% near 0.29. The entries come from a sample that favours the highest values as a whole.
# Molecular target: T1, Ybr033w (UniProt P38073)
# T1 sequence: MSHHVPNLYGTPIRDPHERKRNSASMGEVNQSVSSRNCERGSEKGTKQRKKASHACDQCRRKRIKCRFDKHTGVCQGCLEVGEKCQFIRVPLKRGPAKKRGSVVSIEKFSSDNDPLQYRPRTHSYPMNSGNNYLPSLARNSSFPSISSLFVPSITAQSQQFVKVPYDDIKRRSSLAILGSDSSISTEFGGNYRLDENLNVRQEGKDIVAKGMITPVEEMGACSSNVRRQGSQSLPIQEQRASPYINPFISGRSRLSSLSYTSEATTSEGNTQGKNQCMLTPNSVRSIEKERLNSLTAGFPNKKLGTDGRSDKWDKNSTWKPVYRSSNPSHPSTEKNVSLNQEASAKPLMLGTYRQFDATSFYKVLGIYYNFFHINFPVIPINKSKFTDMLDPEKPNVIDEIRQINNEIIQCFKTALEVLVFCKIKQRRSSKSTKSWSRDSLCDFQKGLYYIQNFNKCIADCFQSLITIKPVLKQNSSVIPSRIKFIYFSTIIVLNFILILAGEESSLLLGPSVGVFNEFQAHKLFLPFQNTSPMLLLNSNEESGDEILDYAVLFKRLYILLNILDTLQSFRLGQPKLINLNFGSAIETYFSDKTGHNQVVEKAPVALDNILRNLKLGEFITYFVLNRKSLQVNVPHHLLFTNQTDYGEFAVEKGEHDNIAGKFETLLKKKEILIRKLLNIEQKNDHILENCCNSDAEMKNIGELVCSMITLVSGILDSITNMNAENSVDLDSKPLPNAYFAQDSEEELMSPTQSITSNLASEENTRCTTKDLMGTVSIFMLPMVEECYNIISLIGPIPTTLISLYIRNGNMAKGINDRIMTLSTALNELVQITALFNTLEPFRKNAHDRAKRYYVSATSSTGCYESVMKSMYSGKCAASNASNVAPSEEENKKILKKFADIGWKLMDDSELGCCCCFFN
# Assay: PBM E-score (8-mer binding enrichment) (E-score (-0.5 to 0.5)); higher = stronger / more preferred TF binding
# Conditions: protein concentration: 200 nM; construct: GST-full length
# Procedure: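 Universal 'all 10-mer' protein binding microarrays (Agilent AMADID 015681) probed with GST-tagged S. cerevisiae TFs (full-length or DBD) made by in vitro transcription/translation (PURExpress), about 100-200 nM. Bound TF was detected with fluorescent anti-GST. Each ungapped 8-mer (which stands for itself and its reverse complement) is scored by the PBM enrichment score (E-score), a modified Wilcoxon-Mann-Whitney statistic from -0.5 to +0.5, computed with the Universal PBM Analysis Suite. Scale: above 0.35 generally sequence-specific binding.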
row,Sequence,PBM E-score
1,CCGCTAAC,-0.0857
2,CTATTTTA,0.252
3,AATTGATC,0.354
4,GTGGATCA,0.0654
5,GTGTTCCA,-0.0466
6,GGCGACCC,-0.301
7,ACTCTTCC,-0.0223
8,CCTTGTTC,-0.124
9,ACGCACAC,0.157
10,CCAGAATA,0.0783
11,CGATGCGC,0.0464
12,ATGACAAT,0.293
13,AACAAGTG,0.127
14,GATAATGC,0.115
15,CTACTGGC,-0.052
16,ATAAACAG,0.0706
17,CGAATTAC,0.135
18,CACCTCTC,-0.283
19,ACAACCAG,0.102
20,AAATTTCG,0.139
21,CACTCGCA,-0.00609
22,CACCTAGC,-0.236
23,AGGAAAAT,0.379
24,ACTAATTC,0.221
25,CGGAGAAA,0.39

row,Sequence,PBM E-score
1,AATTTACA,0.134
2,TAGATTCA,0.0876
3,AAGTCTTA,-0.00514
4,ACGAAAAT,0.259
5,ACAGAAAT,0.137
6,CTAAATTA,0.173
7,GCGGATAC,0.0188
8,CTAATTTA,0.257
9,GTGGAAAC,-0.0663
10,CGGGATTA,0.312
11,TCGGGAAA,0.253
12,ACGATACA,0.0132
13,ATTCCCCA,-0.0626
14,GAGCGTTA,0.113
15,CTATTTAA,0.022
16,AACATTTA,0.296
17,ATGCCCGA,-0.106
18,TCGATACA,0.298
19,AAATAGAG,0.247
20,AACGGTGT,-0.113
21,ATCCCAAC,0.079
22,AGTAGTAT,0.185
23,GACTACTA,0.122
24,GAAAGCGA,0.101
25,AAGATAAT,0.307

row,Sequence,PBM E-score
1,GGTGGTAC,-0.231
2,ATTGTTTG,0.118
3,GTTAGTTA,0.262
4,AAAATGAA,0.081
5,CATTAAAC,0.13
6,ATTAGAGA,0.115
7,ATTACTCC,0.23
8,ATGTATTA,0.293
9,AAAAAGTA,0.283
10,CCGATTTA,0.183
11,TACGAGTA,0.297
12,AAACATCC,0.192
13,AATTAATG,0.273
14,AGTACAAT,0.302
15,CGGAAGAA,0.462
16,CCTAATAA,-0.0059
17,GATGCATC,0.0586
18,AGAACAAA,0.33
19,GGGAATAA,0.355
20,GCGGAACA,0.265
21,GAACTTCC,0.16
22,TGAATAAA,0.195
23,CTGGATTC,0.00016
24,ACCCTACT,0.0025
25,TAAAAATA,0.285

row,Sequence,PBM E-score
1,AAGTTAAG,-0.149
2,CAAGATTA,0.185
3,AATGTGAT,0.15
4,TTATTCAA,0.253
5,AACGCTTG,-0.194
6,ACCTAGCA,0.0895
7,AAAATACC,0.315
8,CAATATAC,0.0977
9,GTCTATTA,-0.0198
10,CAGTAATA,0.317
11,CAATAATG,0.137
12,AACAATCG,0.0843
13,TAATAACA,0.226
14,CCAAAAAC,0.132
15,ATTACAGG,0.326
16,GATTTCAA,0.174
17,TGGAAACA,-0.0929
18,ATTAACTA,0.181
19,GTAATCCA,0.0788
20,CCGGATTA,0.34
21,ATAATTAT,0.372
22,AAATATAC,0.312
23,AGGAATAA,0.364
24,CTATTTCC,0.276
25,ACTCAACA,0.146

row,Sequence,PBM E-score
1,CGAATAAC,0.07
2,AAAATCTA,0.289
3,AGAGACTA,-0.0151
4,TTAACGAA,0.296
5,ATGTGGAA,0.235
6,CTTGAATA,0.155
7,ATGCACGA,-0.021
8,ACAATTAT,0.328
9,TGATCAAA,0.076
10,TCCCACGA,0.0793
11,AGATAAAA,0.286
12,ACTACTAT,0.328
13,ATTCTAGC,0.0909
14,GAACTTCA,0.0447
15,GTCCGGAA,0.19
16,CGTTATTC,0.175
17,AGTAACTG,0.0214
18,CACTGTTC,-0.00287
19,AATTTTAT,0.331
20,AAACGATA,0.213
21,TCTCTGCA,-0.162
22,CATTGAAC,0.124
23,CAATTATA,0.28
24,AATTTACG,0.232
25,TATATACA,0.24

row,Sequence,PBM E-score
1,AAACCAAT,0.272
2,AGGCTCAT,-0.0489
3,AATTTAGG,0.229
4,AAAATTTC,0.132
5,CCAGAAAG,0.171
6,AAAATAAA,0.319
7,GCATCGAC,-0.0951
8,AAGTTTAC,0.154
9,GAATTCAA,0.177
10,ACAATAAC,0.246
11,GATCTCCA,-0.0356
12,AAGAAAAA,0.258
13,TAAACTGA,0.136
14,GAATTATC,0.305
15,CGCACTAA,0.0977
16,GAAATATA,0.327
17,GTACCACA,0.121
18,AATTTAAC,0.245
19,CGCGATCA,0.0933
20,CAATTTCA,0.0349
21,GTAATTTA,0.218
22,AGCTAATA,0.078
23,AAAATAGC,-0.0427
24,CTTTAATA,0.227
25,CAAGGTCG,-0.0398

row,Sequence,PBM E-score
1,GATCTATA,0.157
2,TTCGCAAA,0.225
3,AGTGGAAA,0.146
4,GAGCCCAC,-0.27
5,CCTTGGCC,-0.318
6,ACATACAT,0.226
7,AATTATCT,0.264
8,AAACGGAC,-0.102
9,ACTTACCC,0.114
10,CCAATTAA,0.215
11,AACTAATC,0.192
12,TTCAAGAA,0.296
13,TAGTATCA,0.319
14,TTAAGGAA,0.218
15,TGCCAACA,0.0786
16,CGCTTATC,-0.00322
17,ACCCACCC,0.0336
18,AAAATTAA,0.308
19,CACGCGCG,-0.0876
20,CATGTTCC,0.0191
21,ATAGTAGC,0.16
22,GGTGCACC,-0.253
23,ACTTTTAA,0.125
24,GGACGCGA,-0.0773
25,TTAATAAA,0.381

row,Sequence,PBM E-score
1,ATATATAG,0.332
2,ACTGGCCC,0.0468
3,CACACTAA,0.299
4,CATTAAAA,0.319
5,CCTTTGCA,0.0151
6,AAACTTAA,0.259
7,AACAGATA,0.096
8,AAAGATAG,-0.0366
9,AGCATAAA,0.141
10,GATTATTA,0.298
11,CAATAGTA,0.168
12,CCTGCCCG,-0.354
13,ATTTTCTC,0.201
14,AATTTCCC,0.226
15,AACTTCCC,0.00652
16,AAGTATAT,0.302
17,AATGCAAA,0.274
18,CAAATAAA,0.2
19,AAATTATG,0.227
20,CCTTTTCC,-0.15
21,ACTTTAAT,0.114
22,GGAAATTA,0.264
23,TATACTGA,0.351
24,GAGCAAAA,0.0833
25,ATTTCCGC,0.15

row,Sequence,PBM E-score
1,AATAAATC,0.263
2,AATTTCCT,0.273
3,GGATATTA,0.144
4,GAAAAATA,0.397
5,ATACGGTA,0.125
6,AACAAATT,0.374
7,CATTACGA,0.0351
8,AGGTTACC,0.0897
9,GAACATCC,0.303
10,GACGGTCC,-0.273
11,ATTTCTTA,0.195
12,GAAATATC,0.231
13,ACAATTAG,0.0047
14,AGATAATA,0.219
15,CGGCTATA,-0.0713
16,ACTATATG,0.256
17,GAAGGCTA,0.0975
18,ATACGTAT,0.207
19,CCACCCTC,-0.0745
20,AGATTAAG,0.214
21,CAAGTCGA,-0.0109
22,GAGAACTA,0.101
23,CTTCAGCC,-0.13
24,CAATATTA,0.27
25,ATGATTCC,0.336
